Experimental data from the emibetuzumab library of Makowski et al. (2022).
The list shows a part of the results. No count for the full screen is at hand.

B1: VH:VL chains; a variant is named by its letters at X, in order (parent)
chain 1: QVQLVQSGAEVKKPGASVKVSCKASGYTFTDYXMHWVRQAPGQGLEWMGXVNPNXXXTTYNQKFEGRVTMTTDTSTSTAYMELRSLRSDDTAVYYCARXNXLDXWGQGTTVTVSS
chain 2: DIQMTQSPSSLSASVGDRVTITCSVSSSVSSIYLHWYQQKPGKAPKLLIYSTSNLASGVPSRFSGSGSGTDFTLTISSLQPEDFATYYCQVYSGYPLTFGGGTKVEIK

Variants of: B1
Experiment: yeast display scFab, FACS + sequencing
Details: with MET
Procedure, shortened: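 Antigen binding was called positive for sequences present in both antigen-positive samples and negative for those present only in the input. These calls came from deep sequencing, in two replicates, of round-3 sorted and input populations from a heavy-chain CDR mutant scFab yeast surface library. The library was first enriched twice magnetically on HGFR-Fc-coated Protein A beads and then by FACS, gating the top 50% antigen-positive cells after 3 h labelling at room temperature with 1 nM HGFR-Fc plus anti-Myc in PBSB with 1% milk.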

Variant | antigen binding call
VEEEGDWD | no binding
YGKGGDLA | no binding
SKGRSSLA | binds
YKKGGSLA | binds
FKRAGSLA | binds
VKGRSDSA | no binding
DKEEDSLA | no binding
SKGRSDGA | no binding
VGGTSDWA | no binding
SRGRGYGD | no binding
SGGKNSVD | no binding
SRGRGSVD | binds
SRTGSDVD | no binding
SRGRGAVD | binds
SGEGGAAV | no binding
YRGRGVLF | binds
VRGRGVSY | no binding
VRGRGALF | binds
YRGRGALF | binds
AARADDWV | no binding

Variant | antigen binding call
FTEEGDGA | no binding
DAGEAFSF | no binding
AGGGNDGV | no binding
FRGRGSAF | binds
FRGRSSAF | binds
YEERSDAF | no binding
SAEGDAAD | no binding
SRARGAGA | binds
DAARGAAA | no binding
SRGRGFAA | no binding
SRARGAAA | binds
ARAASAGA | no binding
SGEGGAGA | no binding
SEEGTDWD | no binding
VATGDDVD | no binding
FKTKNYAD | no binding
DKEGGDVV | no binding
FTGTGSGA | no binding
FRGRDYGA | no binding
FRGESSGA | binds

Variant | antigen binding call
FRGESAAA | binds
FRGESAGA | binds
YAAGSDVY | no binding
DGGKNDGD | no binding
DGTGGAGA | no binding
DTGGDAGV | no binding
DATGGDVV | no binding
FTEEGDGV | no binding
YAEESSGV | no binding
YRAGSSGV | binds
YRAESSGV | binds
YRAKSSGV | binds
VAGAGDVV | no binding
FARKSFGS | no binding
YRKRGSSA | binds
YRRRGSVA | binds
YAKRGSWA | no binding
YRRRGSSA | binds
